# In PubChem BioAssay (NCI):
# Compounds without any hit were thinned out: in the full panel of roughly 83,000, 20% have a hit.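 The endpoint reported here, percent growth, reads 100 for growth as untreated, 0 for no net growth and -100 for all cells dead.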 The source made the active and inactive calls. How the source made its calls: active means growth percent below 10; inactive means the rest.
# Test system: NCI-H23 lung
# Assay: NCI-60 one-dose screen, 48 h (100 = growth as untreated, 0 = no growth, -100 = all killed)
# Conditions: 10 µM unless noted
row,Structure (SMILES),growth
1,COc1ccc(C2CC(c3ccc(OC)c(OC)c3)=NN2C(=O)c2cc(OC)c(OC)c(OC)c2)c(OC)c1 (configuration not stated),92.6% (inactive)
2,CCOC(=O)c1c2c(c(C)n1Cc1ccc(OC)cc1)-c1nc(N)ncc1CC2,125% (inactive)
3,O=C1N(C2CCCCC2)C(=O)N1C1CCCCC1,45.1% (inactive)
4,O=c1ccn(C2OC(CO)C(O)C2F)c(=O)[nH]1 (configuration not stated),90.5% (inactive)
5,CCCn1cnc2c1c(=O)n(CCCCC(C)=O)c(=O)n2C,105% (inactive)
6,CCCCc1nc(Cl)c(CO)n1Cc1ccc(-c2ccccc2-c2nn[nH]n2)cc1,106% (inactive)
7,COc1ccc(C2CC(c3cccc(Nc4ccnc5cc(Cl)ccc45)c3)=NN2C=O)cc1 (configuration not stated),10.7% (inactive)
8,O=c1c(O)cccn1CCCNCCCN(CCCn1cccc(O)c1=O)CCCn1cccc(O)c1=O,97.7% (inactive)
9,COc1ccc2nc(-c3ccc(-n4cncc4-c4ccc(OC)c(N)c4)cc3)sc2c1,108% (inactive)
10,Cc1cc(NC(=O)Nc2cc(Cl)ccc2C)no1,88.3% (inactive)
11,O=C1NCN(c2ccccc2)C12CCN(CCCC(c1ccc(F)cc1)c1ccc(F)cc1)CC2,72.9% (inactive)
12,CCC(O)C(C)(C)C (configuration not stated),102% (inactive)
13,COc1ncc(-c2ccc3nccc(C#CCN4CCN(S(C)(=O)=O)CC4)c3c2)cc1NS(=O)(=O)c1ccc(F)cc1F,6.7% (active)
14,O=C(Nc1ccc(Cl)cc1)c1cc2c(cc1O)[nH]c1ccccc12,-22.5% (active)
15,O=C1c2ccccc2C(=O)c2c1cccc2-n1nnc2ccccc21,106% (inactive)
16,Cc1nn(-c2ccccc2)c2c1oc(=O)c1cc(Cl)ccc12,107% (inactive)
17,CCC1=C(c2ccc(OC)cc2)C(C)(C)Oc2c1ccc(O)c2CN1CCCC1,13.1% (inactive)
18,O=C(NCCc1ccccc1)C1CCC(=O)N1Cc1ccc(Br)cc1 (configuration not stated),104% (inactive)
19,N#Cc1ccc(NC(=O)Nc2ccc(Oc3ccc(NC(=O)Nc4ccc(C#N)cc4)cc3)cc2)cc1,-0.877% (active)

row,Structure (SMILES),growth
1,COc1ccc2c(c1)C(=O)c1c-2c(OCCN(C)C)nc2cc(OC)ccc12,-57.2% (active)
2,O=C(Nc1cccc([N+](=O)[O-])c1)c1cccc(C(=O)Nc2cccc([N+](=O)[O-])c2)c1,107% (inactive)
3,CCCCCCCCCCCCCCCCCC1=NC(C)(C)CN1CCO,38.9% (inactive)
4,COc1ccc(OC)c(NC(=O)c2cc3oc4ccccc4c3cc2O)c1,87.4% (inactive)
5,CN1C(=O)/C(=C/c2nc(-c3cccc(F)c3)n3ccccc23)c2ccccc21,83.7% (inactive)
6,O=C(CN1CCCCC1)Sc1nnc2sc3ccccc3n12,93.1% (inactive)
7,C[C@]12CC[C@@H]3c4ccc(O)c([N+](=O)[O-])c4CC[C@H]3[C@@H]1CC[C@@H]2NS(=O)(=O)c1cccc(Br)c1,28% (inactive)
8,Cc1ccsc1/C=C/C1=NCCCN1C,97% (inactive)
9,CCCCCCCCCCSc1ncnc2nc[nH]c12,36.8% (inactive)
10,C[n+]1c2ccccc2c(NC2CCNCC2)c2[nH]c3ccccc3c21,3.72% (active)
11,COc1cccc2c1O/C(=C\c1c([N+](=O)[O-])ncn1C)C2=O,99.8% (inactive)
12,CC[C@@H]1OC(=O)[C@H](C)[C@@H](O[C@H]2C[C@@](C)(OC)[C@@H](O)[C@H](C)O2)[C@H](C)[C@@H](O[C@@H]2O[C@H](C)C[C@H](N(C)C)[C@H]2O)[C@](C)(O)C[C@@H](C)[C@@H]2N[C@@H](COCCOC)O[C@H]([C@H]2C)[C@]1(C)O,94% (inactive)
13,O=C1C[C@@H]2/C(=C(O)\C=C\c3ccccc3)C(=O)C=C[C@@H]2O1,77% (inactive)
14,Cc1cc2c(cc1[N+](=O)[O-])NC(CNC(C)C)CC2 (configuration not stated),93.9% (inactive)
15,CCCCN(CCCC)CCCOC(=O)c1ccc(N)cc1,96.1% (inactive)
16,C=C(C[C@](O)(C(=O)/C=C/c1ccc(Cl)cc1)C(=O)OC)c1ccccc1,64.4% (inactive)
17,CCN1C[C@@H](C)n2c(c(O)c3c(=O)n(Cc4ccc(F)c(Cl)c4)nc(C(=O)NC)c32)C1=O,11.3% (inactive)
18,Cc1nnc(Nc2ccc(NC(=O)Nc3ccc(Cl)cc3)cc2)c2ccccc12,48.8% (inactive)
